According to PubChem BioAssay AID602399 (Sanford-Burnham Center for Chemical Genomics, 2012):
The whole screen tested about 360,000 compounds, of which about 2,800 (0.78%) were called active. Cut-off read from the data, not from the text of the source: active = inhibition above about 26%; inactive = the rest. The full list was thinned out, with actives kept by preference.

These molecules were tested on Nicotinate-nucleotide adenylyltransferase NadD (Staphylococcus aureus N315) (assay: S. aureus NadD enzyme activity blockers – biochemical, colorimetric, uHTS, primary screen (AID 602399)). Details: purified NadD enzyme, colorimetric absorbance read-out; at 20 µM; hits give high values.

Compound | inhibition
Cc1noc(C)c1NC(=O)Nc1cccc2c1O[C@H](CN(C)C(=O)Nc1ccccc1)[C@@H](C)CN([C@H](C)CO)C2=O | -4.23% (inactive)
COc1c(F)c(F)c(-c2csc(N)n2)c(F)c1F | -5.11% (inactive)
O=C(O)CCCC(=O)N1N=C(c2ccco2)CC1c1ccco1 (stereo not given) | 2.35% (inactive)
C/C(CC(=O)Nc1ccc(Cl)cc1)=N\NC(=O)C(=O)NCCO | 2.33% (inactive)
CCc1ccc(-n2c(=S)sc3c(=O)n(-c4ccccc4OC)c(=S)[nH]c32)cc1 | 26.4% (active)
COc1cc(C(F)(F)F)c(C(=O)N(C)c2ccc(Cl)cc2)cn1 | -3.26% (inactive)
Cc1c(C#N)c(NC(=O)c2ccccc2)n(Cc2ccccc2)c1C | -5.49% (inactive)
CC1(C)C(C=C(Cl)Cl)C1C(=O)NC(O)C(=O)c1ccccc1 (stereo not given) | -1.25% (inactive)
Cc1cccc(-c2c(NC(=O)c3ccco3)oc3ccc(Cl)cc3c2=O)c1 | -6.28% (inactive)
Nc1nc2c(ncn2[C@@H]2O[C@H](CNS(=O)(=O)N3CCc4ccccc4C3)[C@@H](O)[C@H]2O)c(=O)[nH]1 | 1.88% (inactive)
CCn1cc(CN2CCN(CC(C)(C)C)C(CCO)C2)c2ccccc21 (stereo not given) | -1.34% (inactive)
CNC(=O)C1CCN(S(=O)(=O)c2c(C)noc2/C=C/c2cccc(C)c2)CC1 | -4.39% (inactive)
O=C(NCC(=O)N1CCN(c2ccccc2O)CC1)c1ccc2ccccc2c1 | 31.5% (active)
O=C(Nc1nnc(-c2ccccc2)o1)c1cc(-c2cccs2)nc2ccccc12 | 40.6% (active)
O=C(/C=C/c1ccco1)NC(=S)N1CCCCC1 | 0.202% (inactive)
Cn1c(CCN2CCCCCC2)nc2cc(NC(=O)Nc3ccccc3)ccc21 | 31.5% (active)
COc1ccc2c(c1OC)C(=O)N(c1ncn[nH]1)C2 | 0.954% (inactive)
Cc1ccc(C2=NN(C(=O)COc3ncnc4ccccc34)C(c3ccco3)C2)cc1 (stereo not given) | 0.743% (inactive)
CCOc1ccc(CCN2C(=S)N([C@@H](CC(C)C)CN3CCC[C@@H]3CN3C(=S)NC[C@@H]3Cc3ccc(O)cc3)C[C@@H]2Cc2ccc(O)cc2)cc1 | 35% (active)
CCNc1nc(N)nc(Oc2ccc(OCC)nn2)n1 | -1.59% (inactive)
O=C(N1CCOCC1)N(Cc1ccccc1)c1ccccn1 | -0.327% (inactive)
Cc1cccc(NC(=O)c2sc3nc4c(c(-c5ccco5)c3c2N)CCC4)c1 | 44.6% (active)
COc1cc(-c2nnc(Cn3cc(C(F)(F)F)ccc3=O)o2)cc(OC)c1OC | -3.86% (inactive)
O=C(N/N=C/c1ccoc1)c1ccc(Cl)cc1Cl | -0.584% (inactive)
Cc1nn(-c2ccccc2)c(C)c1/C=N/NC(=O)CSc1nc2ccccc2c(=O)n1-c1ccccc1 | 30.2% (active)
Cn1cccc1Cc1nnc(SCC(=O)NCc2ccc3c(c2)OCO3)n1CCc1ccccc1 | 7.11% (inactive)
CSc1nc(-c2ccco2)nn1C(=O)c1ccccc1Cl | -4.61% (inactive)
COc1ccc(/C=C(\C#N)C(=O)NCCCn2ccnc2)cc1 | -0.938% (inactive)

Compound | inhibition
COc1cc(C2CC(=O)N3CN(Cc4ccccc4)CSC3=C2C#N)ccc1OCc1ccccc1 (stereo not given) | 31.4% (active)
O=C1N(c2ccccc2)C(=Nc2ccccc2)SC12CC2 | -4.95% (inactive)
Cc1nn(C)c(C)c1Sc1ccccc1N | -4.87% (inactive)
CCOC(=O)N1CCC(Nc2c(NCCN3CCN(c4cccc(Cl)c4)CC3)c(=O)c2=O)CC1 | -3.05% (inactive)
CC(=O)Nc1cc(-c2ccc(N3CCN(C)CC3)cc2)cn2c(-c3ccc(F)cc3)cnc12 | 0.533% (inactive)
COc1ccc(C(=O)c2c(C)c(CCC#N)n3ccccc23)c(OC)c1 | -8.39% (inactive)
COc1ccccc1C(=O)N/C(=C/c1ccco1)C(=O)Nc1ccc(C(=O)O)cc1 | 1.58% (inactive)
O=C(COC(=O)c1cc(=O)[nH]c2ccccc12)NCc1cccc(Cl)c1 | 0% (inactive)
CN(Cc1nc2ccc(F)cc2[nH]1)Cc1nc(CC2CC2)no1 | -3.27% (inactive)
COC(=O)c1sccc1NC(=O)CC1C(=O)NCCN1C(=O)Nc1ccc(F)cc1F (stereo not given) | -5.08% (inactive)
COc1ccc(C(C#N)(CC(=O)O)c2cnccn2)cc1OC (stereo not given) | -3.22% (inactive)
COc1ccc([N+](=O)[O-])cc1NC(=O)CC1SC(=Nc2cccc(C)c2C)N(/N=C(\C)c2ccc(C)cc2)C1=O (stereo not given) | 26.7% (active)
CCN(CC)c1ccc(C(=O)NNC(=O)CCc2nc3ccccc3c(=O)[nH]2)cc1 | -1.03% (inactive)
Nc1cccnc1Sc1ccccc1 | -5.1% (inactive)
CCCc1nc2c3ccccc3ccn2c1Cc1ccccc1C(F)(F)F | 1.56% (inactive)
NC(CSC1(c2ccccc2)c2ccccc2-c2ccccc21)C(=O)O (stereo not given) | 27.6% (inactive)
O=C(NC(Nc1nc2ccc([N+](=O)[O-])cc2s1)(C(F)(F)F)C(F)(F)F)c1ccccc1 | -2.21% (inactive)
Nc1ncnc2c1cnn2C1CC(O)C(CO)O1 (stereo not given) | 4.49% (inactive)
COc1ccccc1N1CCN(c2nc(C)cc(=O)[nH]2)CC1 | 0.434% (inactive)
O=[N+]([O-])c1cc(S(=O)(=O)Nc2cccc(Cl)c2)ccc1N=Nc1c(O)[nH]c2ccccc12 | 61% (active)
Cc1ccc(-n2c(=O)cc(N3CCN(Cc4ccccc4)CC3)[nH]c2=O)cc1 | 4.3% (inactive)
CC(=O)Nc1ccc(Nc2cc(C)nc(Nc3ccc(NC(C)=O)cc3)n2)cc1 | 32.4% (active)
NC(c1ccccc1)c1csc(NC(=O)Nc2cccc(C(F)(F)F)c2)n1 (stereo not given) | 3.58% (inactive)
COc1ccc(Cl)cc1C(=O)NNC(=S)NC1CCCC1 | 2.3% (inactive)
Nc1ccc(Cl)c(S(=O)(=O)Nc2ccccc2Cl)c1 | 6.19% (inactive)
Cc1ccc(N(CC(=O)NCC2CCCO2)C(=O)CNS(=O)(=O)c2ccc(Cl)cc2)cc1 (stereo not given) | 2.66% (inactive)
Cn1c(=O)[nH]c(=O)c2c1nc(CN1CCN(c3ccccc3F)CC1)n2CCc1ccccc1 | 0.696% (inactive)
